Measured values reported in PubChem BioAssay (NCI).
About 83,000 compounds went through this panel and 20% of them were active in at least one assay; those are over-represented in the sample as a whole.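 Treatment: one concentration, 48 hours, 96-well format. Scoring: percent growth, with anything below 10 considered active.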 The source made the active and inactive calls.

What was measured:
Test in all cases: NCI-60 one-dose screen, 48 h (100 = growth as untreated, 0 = no growth, -100 = all killed)
Conditions in all cases: 10 µM unless noted
NCI-H23 lung = tested on: NCI-H23 lung
NCI-H226 lung = tested on: NCI-H226 lung
NCI-H322M lung = tested on: NCI-H322M lung
HOP-62 NSCLC = tested on: HOP-62 NSCLC
NCI-H460 lung = tested on: NCI-H460 lung
HOP-92 NSCLC = tested on: HOP-92 NSCLC
NCI-H522 lung = tested on: NCI-H522 lung
A549/ATCC NSCLC = tested on: A549/ATCC NSCLC
786-0 renal = tested on: 786-0 renal
COLO 205 colon = tested on: COLO 205 colon
DU-145 prostate = tested on: DU-145 prostate
K-562 leukemia = tested on: K-562 leukemia
MALME-3M melanoma = tested on: MALME-3M melanoma
MDA-MB-231 breast = tested on: MDA-MB-231 breast
RXF 393 renal = tested on: RXF 393 renal
SF-268 CNS = tested on: SF-268 CNS
SF-295 CNS = tested on: SF-295 CNS
SF-539 CNS = tested on: SF-539 CNS
UACC-257 melanoma = tested on: UACC-257 melanoma
M14 melanoma = tested on: M14 melanoma

Measured: growth

Fc1cccc(-c2nc(-c3c[nH]c4ncccc34)cs2)c1
active: MALME-3M melanoma 0.186% [100 µM]
inactive: NCI-H23 lung 64.2% [100 µM] | NCI-H226 lung 53.1% [100 µM] | NCI-H322M lung 59.1% [100 µM] | HOP-62 NSCLC 48.9% [100 µM] | NCI-H460 lung 40.5% [100 µM] | HOP-92 NSCLC 38.3% [100 µM] | NCI-H522 lung 81.5% [100 µM] | A549/ATCC NSCLC 33.9% [100 µM] | 786-0 renal 62.3% [100 µM] | COLO 205 colon 76.9% [100 µM] | DU-145 prostate 63.8% [100 µM] | K-562 leukemia 94% [100 µM] | MDA-MB-231 breast 44.6% [100 µM] | RXF 393 renal 51.7% [100 µM] | SF-268 CNS 45.5% [100 µM] | SF-295 CNS 17.2% [100 µM] | SF-539 CNS 56.1% [100 µM] | UACC-257 melanoma 99.3% [100 µM] | M14 melanoma 22.2% [100 µM]

Nc1nc2ccccc2c2c(=O)c3cc(Cl)ccc3sc12
inactive: NCI-H23 lung 87.5% | NCI-H226 lung 92.7% | NCI-H322M lung 91.8% | HOP-62 NSCLC 89.7% | NCI-H460 lung 86.2% | HOP-92 NSCLC 81.3% | NCI-H522 lung 93.4% | A549/ATCC NSCLC 93.9% | 786-0 renal 98.5% | DU-145 prostate 14.6% | K-562 leukemia 96.1% | MALME-3M melanoma 108% | MDA-MB-231 breast 84.7% | RXF 393 renal 108% | SF-268 CNS 13% | SF-295 CNS 96.2% | SF-539 CNS 95.5% | UACC-257 melanoma 99.1% | M14 melanoma 105%

CC(C)Cc1nc(Nc2ccccc2)[nH]c(=O)c1C#N
active: HOP-92 NSCLC -14%
inactive: NCI-H23 lung 33.8% | NCI-H226 lung 58.1% | NCI-H322M lung 61% | HOP-62 NSCLC 82.7% | NCI-H460 lung 59.8% | NCI-H522 lung 17.3% | A549/ATCC NSCLC 57.3% | 786-0 renal 72.6% | COLO 205 colon 49.7% | DU-145 prostate 70.8% | K-562 leukemia 48.8% | MALME-3M melanoma 72.6% | MDA-MB-231 breast 47.9% | RXF 393 renal 67.4% | SF-268 CNS 63.3% | SF-295 CNS 58.7% | SF-539 CNS 50.7% | UACC-257 melanoma 81.2% | M14 melanoma 53.2%

COc1ccc(C2[C@@H](Cl)C(=O)N2c2cc(OC)c(OC)c(OC)c2)cc1Cl (stereo partly specified)
active: NCI-H460 lung 5.19% | NCI-H522 lung -28.7% | 786-0 renal 5.5% | DU-145 prostate 6.13% | K-562 leukemia 5.8% | RXF 393 renal -2.33% | SF-295 CNS 8.96% | SF-539 CNS 9.09% | M14 melanoma -4.46%
inactive: NCI-H23 lung 34.9% | NCI-H226 lung 59.8% | NCI-H322M lung 40% | HOP-62 NSCLC 21% | HOP-92 NSCLC 33.6% | A549/ATCC NSCLC 14.8% | MALME-3M melanoma 69.1% | MDA-MB-231 breast 33.5% | SF-268 CNS 26.1% | UACC-257 melanoma 31.5%

O=S(=O)(Nc1cc(F)cc(F)c1)c1ccc(-c2cnc(C3CC3)o2)cc1
inactive: NCI-H23 lung 63.7% | NCI-H226 lung 48.2% | NCI-H322M lung 63.2% | HOP-62 NSCLC 40.9% | NCI-H460 lung 25.3% | HOP-92 NSCLC 42.5% | A549/ATCC NSCLC 46.7% | 786-0 renal 35.5% | DU-145 prostate 70.4% | MALME-3M melanoma 50.1% | MDA-MB-231 breast 58.2% | RXF 393 renal 46.6% | SF-268 CNS 56.7% | SF-295 CNS 20.9% | SF-539 CNS 29.2% | UACC-257 melanoma 62.7% | M14 melanoma 16.5%
active: NCI-H522 lung 7.85% | K-562 leukemia 9.67%

Cc1ccc(C)c2c1sc1nc(N3CCOCC3)c(C#N)c(=O)n12
inactive: NCI-H23 lung 76.1% | NCI-H226 lung 89.6% | NCI-H322M lung 107% | HOP-62 NSCLC 94.2% | NCI-H460 lung 94.9% | HOP-92 NSCLC 71.7% | NCI-H522 lung 94.8% | A549/ATCC NSCLC 98.4% | 786-0 renal 104% | COLO 205 colon 104% | DU-145 prostate 103% | K-562 leukemia 151% | MALME-3M melanoma 97.1% | MDA-MB-231 breast 92% | RXF 393 renal 114% | SF-268 CNS 88% | SF-295 CNS 61.7% | SF-539 CNS 96.4% | UACC-257 melanoma 112% | M14 melanoma 92.9%

CCOC(=O)C#Cc1c(C(=O)OCC)nnn1[C@@H]1O[C@H](COC)[C@@H](OC)[C@H]1OC
inactive: NCI-H23 lung 101% | NCI-H226 lung 82.6% | NCI-H322M lung 92.9% | HOP-62 NSCLC 97.8% | NCI-H460 lung 109% | HOP-92 NSCLC 68.5% | A549/ATCC NSCLC 95.9% | 786-0 renal 84.2% | DU-145 prostate 92.6% | MALME-3M melanoma 25.8% | MDA-MB-231 breast 107% | RXF 393 renal 14% | SF-268 CNS 106% | SF-295 CNS 95.1% | SF-539 CNS 84.7% | UACC-257 melanoma 59.3% | M14 melanoma 61.8%
active: NCI-H522 lung -58.7% | COLO 205 colon -54.7% | K-562 leukemia 9.33%

c1ccc(Cn2cc3c(c2-c2ccccc2)CCc2cnoc2-3)cc1
inactive: NCI-H23 lung 78.8% | NCI-H226 lung 83.6% | NCI-H322M lung 95.6% | HOP-62 NSCLC 75.1% | NCI-H460 lung 53.7% | HOP-92 NSCLC 65.8% | NCI-H522 lung 56.6% | A549/ATCC NSCLC 59.6% | 786-0 renal 80.2% | DU-145 prostate 88.3% | K-562 leukemia 16.2% | MALME-3M melanoma 45.8% | MDA-MB-231 breast 87.2% | RXF 393 renal 80.6% | SF-268 CNS 76.6% | SF-295 CNS 60.4% | SF-539 CNS 71.9% | UACC-257 melanoma 92.4% | M14 melanoma 44.1%
